# Source: PubChem BioAssay (The Scripps Research Institute Molecular Screening Center)
# An excerpt weighted towards active compounds, which were near 4.1% of everything screened.
# hcDAF-12 act – activators of H. contortus DAF-12 nuclear receptor; activation, % at 6.8 µM; HEK293 hcDAF-12 lit1-tk-luc reporter, luminescence; 0% DMSO, 100% Δ7-dafachronic acid; 370,000 tested, 1.4% active;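 active = activation above the mean of all tested compounds plus 3 SD, cut at about 5.5% in these data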;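 also: 100% = response to 3 µM Δ7-dafachronic acid high control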
# hgDAF-12 ag – activates the H. glycines DAF-12 receptor ligand-binding domain; 370,000 tested, 1.8% active; HEK293 GAL4-hgDAF12 UAS-luciferase reporter, agonist luminescence; normalized to butyrate control; AID 687014; activation, % at 6.8 µM;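 active = activation above a cutoff set at the mean of all screened compounds plus 3 SD, cut at about 10% in these data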;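 also: 0% = DMSO wells and 100% = sodium butyrate wells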
# DAX1 inh-1 – NR0B1 (DAX1) inhibition; P51843; HEK293 Gal4-DAX1 luciferase reporter, luminescence; inhibition, % at 6.75 µM; 340,000 tested, 0.99% active; AID 504766;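 active = inhibition above the mean over all tested compounds plus 3 SD, cut at about 4.2% in these data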;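 also: 0% = DAX1-transfected cells with DMSO and 100% = empty-vector control cells with DMSO; inhibition shows as a rise in luminescence from relieved DAX1 repression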
# DAX1 inh-2 – blocks DAX1 repression of SF-1 activated StAR promoter; HEK293T StAR-luciferase reporter, SF-1/DAX-1 repression relief; inhibition, % at 6.8 µM; 370,000 tested, 1.1% active; AID 652010;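 active = inhibition above the mean over all tested compounds plus 3 SD, cut at about 3.6% in these data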;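 also: 0% = DAX-1 cells with DMSO and 100% = cells lacking DAX-1 with DMSO; higher inhibition means more luminescence from relief of DAX-1 repression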
# ssDAF12 agonist – activators of S. stercoralis DAF-12 nuclear receptor; HEK293 ssDAF-12/GRIP1 lit1-tk-luc reporter, luminescence; % of 3 µM dafachronic acid response; activation, % at 6.8 µM; 370,000 tested, 1% active;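 active = activation above the mean over all tested compounds plus 3 SD, cut at about 0.9% in these data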;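 also: 0% = DMSO-only wells and 100% = 3 µM delta7-dafachronic acid wells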
# DAX1 inh confirm – NR0B1 (human) inhibition, confirmation | inhibition, % at 6.8 µM | HEK293T StAR-promoter luciferase reporter, SF-1/DAX-1 repression | 2,400 tested, 87% active | AID 652134 | shares compounds with DAX1 inh-2;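 active = inhibition above the average of every tested compound plus 3 SD, cut at about 3.8% in these data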;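 also: 0% = DAX-1 cells with DMSO and 100% = no DAX-1 control cells with DMSO; active compounds raise luminescence by relieving repression of the StAR reporter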
# Target sequence (P51843 whole entry, looked up): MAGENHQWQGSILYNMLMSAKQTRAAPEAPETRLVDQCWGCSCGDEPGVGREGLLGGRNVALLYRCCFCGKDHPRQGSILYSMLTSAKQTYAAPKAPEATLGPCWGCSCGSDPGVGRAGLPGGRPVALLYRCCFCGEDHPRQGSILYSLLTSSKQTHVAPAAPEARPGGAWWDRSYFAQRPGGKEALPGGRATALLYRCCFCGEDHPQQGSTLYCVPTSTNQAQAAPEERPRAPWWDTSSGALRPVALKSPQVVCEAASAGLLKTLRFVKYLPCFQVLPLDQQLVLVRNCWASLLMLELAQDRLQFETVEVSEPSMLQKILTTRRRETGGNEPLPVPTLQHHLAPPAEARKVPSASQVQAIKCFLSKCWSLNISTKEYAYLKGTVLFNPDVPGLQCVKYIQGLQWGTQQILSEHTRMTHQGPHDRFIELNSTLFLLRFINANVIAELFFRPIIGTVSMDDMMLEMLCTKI
# SF1 AF2mut Luc – nonselective inhibitor or artifact in SF-1 mutant DAX1 counter-screen; AID 652136; inhibition, % at 6.8 µM; shares compounds with DAX1 inh-2; 2,400 tested, 78% active; HEK293 StAR-luciferase, SF-1 AF2 mutant, luminescence;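 active = inhibition above the mean of all tested compounds plus 3 SD, cut at about 3% in these data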;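 also: 0% = DAX-1 transfected cells with DMSO and 100% = cells without DAX-1 with DMSO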
# LXRb hcDAF ctr – LXR-beta agonism as hcDAF-12 counter-screen. activation, % at 6.8 µM. HEK293 Gal4-LXR tk-luc reporter, luminescence, 24 h; normalized: DMSO 0%, positive control 100%. 3,400 tested, under 10 active. AID 743027. shares compounds with hcDAF-12 act;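 active = mean percent activation of the reporter above a cutoff set as the average over tested compounds plus their standard deviation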
# hcDAF12 ag – hcDAF-12 agonism, confirmation assay | shares compounds with hcDAF-12 act | 3,400 tested, 61% active | activation, % at 6.8 µM | AID 743032 | HEK293 hcDAF-12 lit1-tk-luc reporter, luminescence; % of Δ7-dafachronic acid response;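 active = mean activation across triplicate tests above the threshold derived from the earlier primary screen, cut at about 5.5% in these data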;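 also: 0% = DMSO only wells and 100% = 3 µM Δ7-dafachronic acid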
# Active calls of the source: *; . = no result given.
SMILES,hcDAF-12 act,hgDAF-12 ag,DAX1 inh-1,DAX1 inh-2,ssDAF12 agonist,DAX1 inh confirm,SF1 AF2mut Luc,LXRb hcDAF ctr,hcDAF12 ag
Cc1ccc(C(=O)c2sc3nsc(C)c3c2N)cc1,7.2*,13*,1,5.0*,1.1*,14*,5.4*,2,8.7*
N/C(=N\OC(=O)COc1ccccc1Cl)c1ccccn1,6.9*,10,0,5.9*,1.1*,12*,8.5*,1,8.0*
O=C(O)c1ccc(N=NNc2cccc([N+](=O)[O-])c2)cc1,6.7*,8,2,5.1*,0,14*,8.0*,1,4
CCN(C)C1CN(Cc2cn(Cc3ccc(Cl)cc3)nn2)S(=O)(=O)C1 (stereo unspecified),0,3,.,0,-1,.,.,.,.
COc1cc2c(cc1NC(=O)CSc1nnc(-c3cccc(Cl)c3)n1Cc1ccco1)oc1ccccc12,0,0,.,0,-1,.,.,.,.
O=C(NC(=S)Nc1ccccc1O)c1ccccc1Cl,7.7*,13*,0,2,1.5*,.,.,0,6.2*
Cc1ccc2nc(-c3ccc(NC(=O)COC(=O)c4cncc(Br)c4)cc3)sc2c1,9.5*,13*,3,5.7*,1.6*,17*,7.5*,2,12*
Cc1ccc(/C=C/C(=O)N2CCc3ccccc32)o1,13*,13*,2,5.2*,1.3*,16*,7.3*,2,9.9*
O=C1C2C3C=CC(C3)C2C(=O)N1c1ccccc1OS(=O)(=O)c1ccccc1 (stereo unspecified),-2,-2,-1,0,-1,.,.,.,.
COC(=O)c1cc2c(c3c4cc(F)ccc4n(C(=O)c4ccccc4)c13)C(=O)N(C1CCCCC1)C2,2,0,.,-1,-1,.,.,.,.
COc1ccc2sc(-c3ccccc3OC)c(-c3ccc(OC)c(F)c3)c2c1,0,1,1,-1,-1,.,.,.,.
O=C(NCCCN1CCOCC1)c1cc(-c2ccc(O)cc2)on1,2,8,2,1,0,.,.,.,.
O=C(CCN1C(=O)C2CCCCC2C1=O)Nc1nc2ccc(F)cc2s1 (stereo unspecified),6.9*,9,2,4.7*,1,13*,3.5*,2,15*
O=C(NCc1ccccc1F)C1CCCN1C(=O)Nc1ccccc1 (stereo unspecified),0,-1,0,0,-2,.,.,.,.
Cc1cc(C)c2cc3c(N)c(C(=O)N4CCOCC4)sc3nc2c1,-2,-3,0,0,-1,.,.,.,.
C=CCNc1nc(Nc2ccc(OC)cc2)nc(OC)n1,-2,-2,1,-1,-1,.,.,.,.
Cc1ccc(F)cc1NC(=O)COC(=O)c1ccc2ncsc2c1,1,3,0,4.7*,0,4,0,.,.
COCCCNC(=O)Cn1nnc(-c2ccccc2NC(=O)c2ccccc2F)n1,-1,-4,-1,-1,-2,.,.,.,.
COc1ccc(C(=O)NN=C2CCCC2)cc1OC,-1,-1,1,0,-1,.,.,.,.
CN(C(=O)c1ccccc1)c1nc2ccccc2s1,6.8*,13*,0,2,0,.,.,1,6.2*
COCCCN1C2=C(C(=O)CC(C)(C)C2)C(c2ccc(O)c(OC)c2)C2=C1CC(C)(C)CC2=O,0,-1,0,0,0,.,.,.,.
CCn1c(SCC(=O)N/N=C/c2cccc(Oc3ccccc3)c2)nnc1-c1ccccc1,-2,-2,.,-1,-1,.,.,.,.
CC(/C=C/c1ccco1)=N\NC(=O)c1cccc(Cl)c1,3,6,1,1,0,.,.,.,.
Cc1cccc(NC(=O)c2cnc3sccn3c2=O)c1,6.9*,13*,4,6.5*,0.9*,12*,4.4*,2,13*
CCN1CCSc2ccc(C(=O)NCc3cccc(F)c3)cc21,-2,3,0,0,-1,.,.,.,.
SMILES,hcDAF-12 act,hgDAF-12 ag,DAX1 inh-1,DAX1 inh-2,ssDAF12 agonist,DAX1 inh confirm,SF1 AF2mut Luc,LXRb hcDAF ctr,hcDAF12 ag
C(=Cc1nc2ccccc2o1)c1ccc2c(c1)OCO2,8.1*,14*,0,13*,0,6.3*,0,1,8.9*
NC(=O)c1ccccc1NC(=O)Nc1cccc(Cl)c1,0,3,-1,0,-1,.,.,.,.
Oc1c(N=Nc2ccccc2)sc2ccccc12,18*,13*,3,5.5*,3.5*,19*,7.4*,2,18*
CC(=O)Nc1ccc(/C=N/Nc2nc3ccccc3s2)cc1,18*,24*,4.8*,5.6*,3.3*,15*,9.9*,2,22*
CC(=O)c1c(C)[nH]c(C(=O)Nc2cccc(C)n2)c1C,6.9*,12*,0,12*,0,11*,4.7*,1,3
CCOC(=O)c1ccc2c(c1)sc(=NC(=O)c1ccco1)n2CCOC,-3,0,0,-1,-2,.,.,.,.
COc1cc(N/N=C/c2ccc(N(C)C)cc2)ncn1,11*,12*,-2,10*,1,12*,4.3*,2,8.4*
COc1ccc(/C=N\NC(=O)c2sccc2C)cc1Cn1nc(C)cc1C,7.2*,11*,3,9.9*,1.2*,1,-4,0,4
CSc1ccccc1NC(=O)CSc1cccc[n+]1[O-],1,-2,0,0,-1,.,.,.,.
N/C(=N\OC(=O)c1cccc(Br)c1)c1ccccn1,17*,3,-3,8.9*,1.4*,17*,11*,1,12*
CCCCCCC12Cc3cc(OC)c(OC)cc3C(O1)c1c(cc(C)oc1=O)O2 (stereo unspecified),-2,-1,.,0,-1,.,.,.,.
Cc1ccc(-c2cc3nc(C)cc(C)n3n2)cc1,17*,21*,1,4.5*,5.6*,11*,6.2*,2,18*
Cc1ccc(C(=O)Nc2ccc3c(c2)nc2n3CCSC2)cc1,7.0*,10,0,4.6*,0,13*,7.5*,1,4
Cc1cccc(S(=O)(=O)NC(=O)C2(C)CCN2C(=O)Cc2cccs2)c1 (stereo unspecified),-4,-2,.,-1,-1,.,.,.,.
